Only some compounds are listed: those with a hit (about 1.3% of all), similar ones and a draw of the others.
Candida biofilm: kills Candida albicans biofilms | AID 834 | 85,000 compounds, 0.14% hits | inhibition, % at 6 µM | C. albicans biofilm + clotrimazole, Alamar Blue;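 active = inhibition above 20%; inactive = inhibition below 20%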;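 note: preformed 24 hr biofilms exposed to compound for 48 hr; 0% = biofilm without compound and 100% = blank killed by clotrimazole plus chlorhexidine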
GALR2 ag: activates the human galanin receptor 2; activation, % (test concentration not listed); 140,000 compounds, 0.48% hits; GALR2-expressing cells, agonist activation read-out; in the data active = activation above about 5%, passing the limit was not always enough;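 note: 0% = vehicle buffer wells and 100% = reference agonist at full effect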
Target sequence (O43603 whole entry, looked up): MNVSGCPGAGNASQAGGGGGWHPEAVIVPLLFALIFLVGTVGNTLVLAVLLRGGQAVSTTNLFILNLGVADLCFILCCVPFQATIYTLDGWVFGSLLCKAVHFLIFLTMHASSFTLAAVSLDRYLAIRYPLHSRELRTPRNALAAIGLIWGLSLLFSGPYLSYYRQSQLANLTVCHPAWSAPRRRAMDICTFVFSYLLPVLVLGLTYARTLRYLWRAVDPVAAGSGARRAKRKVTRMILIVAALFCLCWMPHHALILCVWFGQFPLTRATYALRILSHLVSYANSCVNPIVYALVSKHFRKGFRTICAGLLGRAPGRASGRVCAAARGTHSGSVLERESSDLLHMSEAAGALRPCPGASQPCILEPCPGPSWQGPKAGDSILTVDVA
S1P2 ag: agonists of human S1P2 receptor | O95136 | activation, % at 4.5 µM | AID 729 | 97,000 compounds, 0.46% hits | S1P2-expressing cell line, agonist reporter read-out; in the data active = activation above about 16%;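 note: 0% = vehicle low control and 100% = maximal reference agonist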
Target sequence (O95136 whole entry, looked up): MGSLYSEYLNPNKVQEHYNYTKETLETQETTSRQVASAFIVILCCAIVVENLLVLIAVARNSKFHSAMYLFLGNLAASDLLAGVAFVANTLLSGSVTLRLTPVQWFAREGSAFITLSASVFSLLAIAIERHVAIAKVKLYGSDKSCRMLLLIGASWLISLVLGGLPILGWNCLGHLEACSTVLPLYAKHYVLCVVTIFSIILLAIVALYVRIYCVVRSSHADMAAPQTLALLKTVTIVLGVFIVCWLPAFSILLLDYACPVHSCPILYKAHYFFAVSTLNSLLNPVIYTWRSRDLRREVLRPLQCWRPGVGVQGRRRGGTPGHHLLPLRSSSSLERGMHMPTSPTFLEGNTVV
GALR2 blocker: GALR2 (human) receptor antagonism | O43603 | GALR2-expressing cells, antagonist mode | inhibition, % at 4 µM | 140,000 compounds, 0.39% hits | AID 828; in the data active = inhibition above about 27%;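 note: cells stimulated with galanin 1-16 at roughly its EC80; 0% = agonist challenge control and 100% = basal control without agonist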
S1P2 blocker: S1P2 (human) receptor antagonism; cell-based S1P2 antagonist assay, inhibition at 5 uM; AID 736; 97,000 compounds, 0.21% hits; O95136; inhibition, % at 5 µM; in the data active = inhibition above about 45%;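 note: CRE beta-lactamase reporter cells expressing human S1P2 stimulated with S1P; 0% = agonist at EC80 alone and 100% = agonist plus reference antagonist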
Smad3 FoxH1 inh: blocks human Smad3 binding to FoxH1 peptide; inhibition, % at 25 µM; P84022; TR-FRET Smad3/Dy647-FoxH1 peptide binding, europium anti-His; 88,000 compounds, 0.29% hits; AID 630;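 active = compounds that reduce the energy-transfer binding signal between the protein and its labelled peptide by more than half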;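 note: 0% = Smad3 plus labelled peptide maximal FRET and 100% = peptide-only background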
GALR2 ag confirm: confirmation of human galanin receptor 2 (GALR2) agonists | GALR2-expressing cells, agonist activation | 460 compounds, 10% hits | shares compounds with GALR2 ag | activation, % at 5.6 µM; in the data active = activation above about 8.4%;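 note: 0% = buffer-only vehicle wells and 100% = full reference agonist response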
BLA act counter: counter-screen for GALR2 agonists: beta-lactamase reporter activators; shares compounds with GALR2 ag; CHO NFAT-bla reporter, beta-lactamase FRET activation; activation, % at 5.6 µM; 460 compounds, 10% hits;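 active = activation above the screen-wide mean activation plus 3 SD, cut at about 8% in these data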;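 note: 0% = DMSO with PBS wells and 100% = thapsigargin positive control wells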
Starred values were filed as active, the others as inactive; · = not tested or not shown.

SMILES	Candida biofilm	GALR2 ag	S1P2 ag	GALR2 blocker	S1P2 blocker	Smad3 FoxH1 inh	GALR2 ag confirm	BLA act counter
Cc1ccc(-n2nc3cc(C)c(N)cc3n2)cc1	-1.9	9.6	2.7	8.7	-17.2	35.0	1.7	4.0
CCn1c(SCc2nc3ccccc3c(=O)[nH]2)nc2ccccc2c1=O	5.8	1.8	15.2	-8.2	-9.5	10.3	·	·
CO[C@@H]1/C=C\O[C@]2(C)Oc3c(C)c(O)c4c(O)c(cc(O)c4c3C2=O)NC(=O)C(C)=C/C=C\[C@H](C)[C@@H](O)[C@H](C)[C@H](O)[C@H](C)[C@H](OC(C)=O)[C@@H]1C	·	·	·	·	·	-1.2	·	·
O=C(Nc1c2c(nc3ccccc13)CCCC2)c1ccccc1Cl	·	-2.0	·	13.4	·	·	·	·
O=c1oc2ccccc2cc1-c1nc2c(s1)CCc1ccccc1-2	·	10.4*	·	24.6	·	·	3.5	2.3
Cc1cc2c(C)cc(=O)oc2c2c1NCCC2	2.6	13.4*	15.0	-7.9	-22.6	4.0	0.6	3.7
O=C(O)[C@@H](Cc1c[nH]c2ccccc12)C(=O)NO	·	·	·	·	·	5.5	·	·
O=C(COC(=O)C1CCN(/C=C/C(=O)C(F)(F)F)CC1)Nc1ccccc1	·	-0.2	·	-7.5	·	·	·	·
CCCCCc1c(C)c(C#N)c2nc3ccccc3n2c1-n1ccnc1C	·	-0.7	1.2	-9.7	6.2	·	·	·
CCOCCCNC(=O)c1ccc(N(C)S(=O)(=O)c2ccc(OC)cc2)cc1	-3.6	-1.3	-6.9	5.1	22.5	-1.0	·	·
Cc1ccc(OCCn2c(C)c(/C=N/n3cnnc3)c3ccccc32)cc1	·	9.1*	6.1	-6.6	-27.7	·	4.5	-1.9
COc1ccc(N=Cc2c(O)[nH]c3ccccc23)cc1	2.6	-2.1	-6.6	10.1	-2.8	-0.6	·	·
Cc1n[nH]c(C)c1N1C(=O)c2cccc3cc(Br)cc(c23)C1=O	-2.4	-0.5	-5.0	-4.5	-10.1	-7.5	·	·
COc1ccc(NS(=O)(=O)c2ccc(S(=O)(=O)N3CCCC3)cc2)cc1	11.5	14.7*	-3.0	-12.0	-1.5	-5.9	-1.1	0.0
CCCCN(CCCC)C(=S)NC(=O)c1ccccc1Cl	·	-0.6	·	6.3	·	·	·	·
COc1ccc2[nH]c3c(c2c1)CCn1c-3nc2ccccc2c1=O	7.1	8.7*	·	10.9	·	7.2	0.3	-1.1
Oc1ccccc1/C=N/Nc1ccnc(SCc2ccccc2)n1	·	23.4*	·	2.8	·	·	3.9	0.3
CCc1cc2c(CN3CCN(CCO)CC3)cc(=O)oc2cc1O	6.1	10.6	4.0	-3.2	11.1	0.3	0.8	3.6
Cc1[nH]c(=O)c(C#N)c2c1CSC(C)(C)C2	4.0	-0.8	-7.6	2.8	-18.1	-12.3	·	·
CCc1ccc(NC(=O)CSc2nnc(CC)c(CC)n2)cc1	7.3	22.1*	-1.7	-6.7	-32.5	0.8	-1.3	-4.0
CCOc1ccc(-c2nnc3n2N=C(c2ccc(OC)cc2)CS3)cc1	4.3	-1.7	2.3	-1.4	-25.1	-6.1	·	·
C=C(C)CN1CCN(c2c(CCC#N)c(C)c(C#N)c3nc4ccccc4n23)CC1	9.1	12.4*	·	1.6	·	-6.3	3.4	0.6
CC(=O)c1cc(C)ccc1OC(=O)c1ccco1	2.6	11.1*	-1.5	5.6	11.1	9.4	-0.7	1.7
COCC(C)NC(=O)COc1ccc(Cl)cc1Cl (configuration not stated)	-1.7	10.4	-11.4	-7.1	8.0	-2.9	-0.7	-2.3
CC[C@H]1CN(C)[C@@H]2Cc3c([nH]c4ccccc34)C(=O)C[C@H]1[C@H]2C(=O)OC	·	·	·	·	·	1.2	·	·
SMILES	Candida biofilm	GALR2 ag	S1P2 ag	GALR2 blocker	S1P2 blocker	Smad3 FoxH1 inh	GALR2 ag confirm	BLA act counter
O=C(Nc1ccccc1-c1ccccc1)c1ccc(Br)o1	8.4	12.7*	1.6	-12.4	-20.3	-19.4	-0.5	-0.7
COc1ccc(CCn2c(N)c(C(=O)NCc3ccco3)c3nc4ccccc4nc32)cc1OC	8.8	12.0*	15.6	3.7	-16.2	-4.1	4.0	9.9*
O=C(Cn1nnc(-c2ccccc2Cl)n1)NCc1ccc2c(c1)OCO2	1.3	-1.5	-3.2	-14.4	1.0	-4.5	·	·
C[C@@]12CC[C@H]3c4ccc(O)cc4CC[C@@H]3[C@H]1CC[C@H]2OP(=O)(O)O	·	·	·	·	·	15.8	·	·
COc1ccc(-c2cnnn2-c2ccc(NC(=O)c3ccco3)cc2)cc1OC	-2.2	20.4*	7.2	7.0	-33.3	3.3	0.4	-0.9
O=C(O)c1cccc(NC(=S)NC(=O)C(c2ccccc2)c2ccccc2)c1	·	8.2	-4.1	-8.4	20.3	·	-0.5	-0.6
O=C1C=CC(=O)N1c1ccc(OC(F)F)cc1	·	-0.1	·	-0.9	·	·	·	·
CSC1=NC2(CC(c3ccccc3)Oc3cc(O)ccc32)CC(C)(C)N1 (configuration not stated)	5.2	20.4*	0.9	-20.2	-15.3	-15.5	9.2*	78.3*
COc1cc(/C=N\Nc2nc3ccccc3[nH]2)cc(OC)c1OC	·	-2.2	4.1	12.1	-5.8	·	·	·
COC(=O)c1ccc(CNC(=O)COC(=O)C2CCC(C(C)(C)C)CC2)cc1 (configuration not stated)	·	-0.5	·	1.1	·	·	·	·
Cc1cccc(N2CCN(CC(=O)Nc3nccs3)CC2)c1C	·	-1.5	-1.7	-9.6	-1.3	·	·	·
COc1ccc(C2=NOC(C(=O)NCc3ccc(F)cc3)C2)cc1OC (configuration not stated)	13.3	10.4	2.3	7.6	-14.1	6.2	0.7	-0.8
CCOCCCNC(=O)C1CC(=O)N(C2CCCC2)C1 (configuration not stated)	10.9	27.9*	-1.1	-13.0	-11.0	8.7	-1.0	-2.8
COc1ccc(O)c(/C=N/Nc2nc(Nc3ccccc3)nc(-n3nc(C)cc3C)n2)c1	·	2.4	-6.9	12.1	5.5	·	·	·
CC(=O)N1N=C(c2ccc(C)cc2)OC1c1ccc(C)cc1 (configuration not stated)	5.2	76.9*	-3.4	-7.6	-6.4	10.8	-0.7	0.0
Cc1ccc2nc(N/N=C/c3cccc(C)n3)cc(C)c2c1	·	·	·	·	·	10.8	·	·
COc1ccc(-c2noc(-c3cc4ccccc4oc3=O)n2)cc1	·	0.1	-3.4	-6.3	6.8	·	·	·
Cc1ccc(C(=O)NC(=S)Nc2ccc(NC(=O)c3cccc(Cl)c3)cc2)cc1	·	10.1*	·	-1.9	·	·	5.4	5.0
O=C(Nc1ccccc1)c1ccccc1NC(=O)C1CCCCC1	·	-3.0	-7.3	2.0	2.0	·	·	·
C[C@H]1[C@H](O)[C@@H](C)C=CC=CC=CC=CC=CC=CC=C[C@H](O[C@H]2O[C@@H](C)[C@H](O)[C@@H](N)[C@@H]2O)C[C@@H]2O[C@@](O)(C[C@@H](O)C[C@@H](O)[C@@H](O)CC[C@@H](O)C[C@@H](O)CC(=O)O[C@H]1C)C[C@H](O)[C@H]2C(=O)O	·	·	·	·	·	16.9	·	·
O=c1oc2cc(N=Cc3ccc4c(c3)OCO4)ccc2c2ccccc12	·	·	·	·	·	-1.3	·	·
Cc1cc(C)c2nc(NNC(=O)c3ccc(S(=O)(=O)N4CC(C)CC(C)C4)cc3)sc2c1 (configuration not stated)	·	43.8*	·	11.4	·	·	13.7*	1.8
COc1ccccc1C(=O)Nc1ccccc1C(=O)N1CCCC1	5.4	-0.6	-2.4	-7.4	16.6	10.5	·	·
